Structures are written as SMILES. “And” between values parts separate entries of the source, which are not always exact repeats. Equal values may be shown once. Records with an inconclusive call do not appear. A call without a number means that no potency is given here. The source made the active and inactive calls. The call rests on the fitted dose curve; in most records, active means well fitted cell-killing curve with a large enough effect in the repeat runs; inconclusive means weak or mixed curves, or effect the other way; inactive means flat fitted curve, though single readings scatter.
Potency means the concentration at half of the fitted maximal effect.

This assay in a line: qHTS assay to identify small molecule agonists of the estrogen receptor beta (ER-beta) signaling pathway - cell viability counter screen (AID 1259380). Further: nearly all actives have a fitted effect of over 30% in size. Particulars: ER-beta-bla HEK293T viability, CellTiter-Glo luminescence, 16 h; series mostly up to 92.4 µM. The text has this: National Center for Advancing Translational Sciences [NCATS]
NIH Chemical Genomics Center [NCGC]
U.S. Environmental Protection Agency [EPA]
National Institutes of Environmental Health Sciences [NIEHS]
National Toxicology Program [NTP]
U.S. Food and Drug Administration [FDA]
Estrogen receptor (ER), a nuclear hormone receptor, plays an important role in development, metabolic homeostasis and reproduction. Two subtypes of ER, ER-alpha and ER-beta, have similar expression patterns with some uniqueness in both types. Endocrine disrupting chemicals (EDCs) and their interactions with steroid hormone receptors like ER causes disruption of normal endocrine function. To identify the compounds that activate ER signaling, an ER beta-UAS-bla GripTite cell line (Life Technologies, Madison, WI, USA) containing a beta-lactamase reporter gene under the control of an UAS response element was used to screen Tox21 10K compound library. The cytotoxicity of the Tox21 compound library against the ER-beta-bla cell line was tested in parallel by measuring the cell viability using CellTiter-Glo assay in the same wells.
Tox21 Assay Protocol Summary:
ER-beta-UAS-bla HEK293T cells were dispensed at 2,000 cells/5 uL of assay medium containing 2% charcoal stripped FBS per well into black wall/clear-bottom 1536-well plates using a Multidrop Combi (ThermoFisher Scientific, Waltham, MA) dispenser. After the assay plates were incubated at a 37C and 5% CO2 for 6 hr, 23 nL of compounds dissolved in DMSO, positive controls or DMSO only was transferred to the assay plate by a Pintool station (Kalypsys, San Diego, CA). The plates were incubated at 37C and 5% CO2 for 16 hr. Then 1 uL of LiveBLAzerTM B/G FRET substrate was added using a BioRAPTR FRD (Flying Reagent Dispenser, Aurora Discovery, San Diego, CA) and then the plates were incubated at room temperature for 2 hours, and fluorescence intensity was measured by an Envision plate reader (PerkinElmer, Shelton, CT). For cell viability readout that measures cytotoxicity, 4 uL/well of CellTiter-Glo reagent was added into the assay plates using a FRD. After 30 min incubation at room temperature, the luminescence intensity in the plates was measured using a ViewLux (PerkinElmer) plate reader.
Turning to `CC(C)(C)CC(C)(C)c1ccccc1O`, the Potency is 43.5 µM (active).

Regarding `CO[Si](CCC1CCC2OC2C1)(OC)OC` (stereo not given), the Potency result was “inactive”.

Consider `CSc1ccc2c(c1)N(CCC1CCCCN1C)c1ccccc1S2` (stereo not given), for which the Potency was 19.3 µM (active) and 18.8 µM (active).

On to `C[Si](C)O[Si](C)C`, for which the Potency entry is “inactive”.

In the case of `[O]=[Zr]`, the Potency result is “inactive”.

`CCCCCCCCCCCCCC[n+]1ccccc1`: the Potency was 30.6 µM (active).

Turning to `CN1[C@@H]2CC[C@H]1CC(OC(=O)C(CO)c1ccccc1)C2` (stereo not given in full), the Potency was 68.5 µM (active).

As to `C=C(c1ccc(C(=O)O)cc1)c1cc2c(cc1C)C(C)(C)CCC2(C)C`, the Potency is 34.4 µM (active) and 33.5 µM (active).

In the case of `CCCCCCCCCCCCCCNCCO`, the Potency was 26.6 µM (active).

For the compound `COc1cccc(OC)c1O`, the Potency result was “inactive”.

`Cc1cc(Nc2ccc(O)cc2)ccc1N`: the Potency was 27.2 µM (active).

On to `Cc1cccc(N(C)C)c1`, for which the Potency entry was “inactive”.

On to `CCOB(OCC)OCC`, for which the Potency result is “inactive”.

`Cn1cccc1`: the Potency entry was “inactive”.

With `C=C(C)C(=O)OCCC[Si](Cl)(Cl)Cl`, the Potency result is “inactive”.

As to `COc1nccnc1CC(C)C`, the Potency entry is “inactive”.

With `COC(=O)NCCC[Si](OC)(OC)OC`, the Potency result is “inactive”.

On to `O=S(O)O`, for which the activity change, negative = cytotoxicity was -0.0055% [at 19 µM] (inactive).

`C/C=C/CO`: the Potency entry was “inactive”.

On to `Cc1ccc(-n2[nH]c(C)c(N=Nc3cccc(-c4cccc(C(=O)O)c4)c3O)c2=O)cc1C`, for which the Potency is 26.6 µM (active).

As to `C=CCCCCCCC=C`, the Potency entry is “inactive”.

`CCO[Si](CCCSSSSCCC[Si](OCC)(OCC)OCC)(OCC)OCC`: the Potency is 61.2 µM (active).

With `ClC/C=C\CCl`, the Potency result is “inactive”.

As to `Cc1ccc(O)cn1`, the Potency result is “inactive”.

With `CCCCNc1c(C(=O)OCC)c(C)nc2c1cnn2CC`, the Potency entry is “inactive”.

As for `CCCOc1sc(C(=O)N2CCC(c3cc(CN)ccc3F)CC2)c(C)c1Br`, the Potency is 28.1 µM (active).

`CN(C)CCOC(c1ccccc1)c1ccccc1` (tested in a mixture with another compound): the Potency was 69.1 µM (active).

For `CC(C)(C)c1n[nH]c(=O)n(N)c1=O`, the Potency result was “inactive”.

`O=C(Nc1ccc(Cl)c(Cl)c1)c1cc(Cl)cc(Cl)c1O`: the Potency is 21.7 µM (active).

With `CCCCN(C)C`, the Potency entry was “inactive”.

For `COC(=O)[C@]1(C)CCC[C@@]2(C)[C@H]1CC=C1C=C(C(C)C)CC[C@@H]12`, the Potency is 68.6 µM (active).

In the case of `CCCCCCCC(=O)OCC`, the Potency result was “inactive”.

Turning to `CC(=O)OC(OC(C)=O)c1ccc([N+](=O)[O-])o1`, the Potency was 62.2 µM (active).

As to `C[C@@H]1CC[C@H]2C(C)(C)[C@H]3C[C@@]12CC[C@@]3(C)O`, the Potency entry is “inactive”.

For the compound `O=C1OC(=O)c2cccc3cccc1c23`, the Potency result is “inactive”.

Turning to `Cc1cc(C)c(C=O)c(C)c1`, the Potency result is “inactive”.

As to `O=c1cccc[nH]1`, the Potency result is “inactive”.

Regarding `CS(C)(=O)=O`, the Potency entry is “inactive”.

In the case of `CN(C)CCCN1c2ccccc2CCc2ccccc21`, the Potency is 30.6 µM (active) and 23.7 µM (active).

On to `COc1cc(C=C2CCC/C(=C\c3ccc(O)c(OC)c3)C2=O)ccc1O`, for which the Potency is 33.5 µM (active).
